Test systems include NCI-H23 lung; NCI-H226 lung; NCI-H322M lung; HOP-62 NSCLC; NCI-H460 lung; HOP-92 NSCLC; NCI-H522 lung; A549/ATCC NSCLC; 786-0 renal; COLO 205 colon; DU-145 prostate; K-562 leukemia; MALME-3M melanoma; MDA-MB-231 breast; SF-268 CNS; SF-539 CNS; UACC-257 melanoma; M14 melanoma; SF-295 CNS; RXF 393 renal.
Test in all cases: NCI-60 one-dose screen, 48 h (100 = growth as untreated, 0 = no growth, -100 = all killed)
Details in all cases: 10 µM unless noted

Nine molecules from PubChem BioAssay (NCI) can be followed below.

The panel holds about 83,000 compounds, 20% with a hit somewhere; the sample as a whole holds those more often.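 Single-concentration screen, 48 h exposure, 96-well plates. Endpoint: percent growth. Below 10 = active.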 Values without a mark were called inactive. Calls of active or inactive are those of the source.

For the molecule `COc1cccc(/C=C2/C(=O)N(Cc3ccco3)SC2=S)c1OC`, the growth is 108% with NCI-H23 lung; 101% in the assay on NCI-H226 lung; 98.7% in the assay with NCI-H322M lung; 105% with HOP-62 NSCLC; 102% in the assay on NCI-H460 lung; 93% in the assay with HOP-92 NSCLC. The growth was 83.7% in the assay with NCI-H522 lung; 100% in the assay with A549/ATCC NSCLC; 101% in the assay with 786-0 renal; 111% in the assay on COLO 205 colon; 102% with DU-145 prostate; 51.2% in the assay with K-562 leukemia. In addition, the growth in the assay on MALME-3M melanoma is 98.8%; in the assay with MDA-MB-231 breast, 100%; with SF-268 CNS it was 99%; with SF-539 CNS it was 102%; in the assay on UACC-257 melanoma it was 89.6%; in the assay with M14 melanoma it was 105%.
As for `CCOC(=O)c1nc(Nc2cc(C)[nH]n2)c2ccccc2n1`, the growth in the assay on NCI-H23 lung was 95.1%; in the assay with NCI-H226 lung it was 81%; in the assay on NCI-H322M lung it was 90.7%; in the assay on HOP-62 NSCLC it was 103%; in the assay on NCI-H460 lung it was 79.7%; in the assay with HOP-92 NSCLC, 86.3%. Moreover, the growth in the assay on NCI-H522 lung was 92.2%; in the assay on A549/ATCC NSCLC it was 96.5%; in the assay with 786-0 renal, 82.6%; with COLO 205 colon it was 104%; in the assay with DU-145 prostate, 109%; in the assay with K-562 leukemia, 99.9%. For the same molecule, the growth in the assay on MALME-3M melanoma is 116%; with MDA-MB-231 breast, 108%; in the assay on SF-268 CNS, 101%; with SF-295 CNS, 107%; with SF-539 CNS, 95.5%; in the assay on UACC-257 melanoma it was 106%. Also, in the assay on M14 melanoma, the growth was 80.9%.
As to `CCCCN(CCCC)CCC(C)(O)c1cc2ccccc2c2ccccc12` (centres undefined), the growth in the assay with NCI-H23 lung was 83.8%; in the assay with NCI-H226 lung, 107%; in the assay with NCI-H322M lung, 73.5%; in the assay with HOP-62 NSCLC, 106%; in the assay on NCI-H460 lung, 90.1%; in the assay on HOP-92 NSCLC, 44.2%. In addition, the growth in the assay with NCI-H522 lung is 91.4%; in the assay on A549/ATCC NSCLC, 83.5%; with 786-0 renal, 103%; in the assay on COLO 205 colon, 92.7%; with DU-145 prostate, 75%; in the assay with K-562 leukemia, 15.7%. Also, the growth with MALME-3M melanoma was 30.7%; in the assay with RXF 393 renal it was 87.8%; with SF-268 CNS, 57.3%; with SF-295 CNS it was 79.8%; in the assay with SF-539 CNS it was 103%; with UACC-257 melanoma, 82.8%. Also, in the assay on M14 melanoma, the growth was 90.7%.
For the molecule `CC1(C)OCC2OC3(C(=O)O)OC(C)(C)OC3C2O1` (centres undefined), the growth in the assay on NCI-H23 lung is 102%; in the assay on NCI-H226 lung it was 106%; with NCI-H322M lung it was 93%; in the assay on HOP-62 NSCLC it was 101%; with NCI-H460 lung, 110%; in the assay with HOP-92 NSCLC it was 116%. Besides, the growth in the assay with NCI-H522 lung was 84.6%; in the assay on A549/ATCC NSCLC, 98.1%; in the assay on 786-0 renal, 103%; with COLO 205 colon, 106%; with DU-145 prostate, 104%; in the assay on K-562 leukemia, 95.9%. For the same molecule, the growth is 104% with MALME-3M melanoma; 107% in the assay with MDA-MB-231 breast; 101% with SF-268 CNS; 97% in the assay on SF-295 CNS; 108% in the assay on SF-539 CNS; 90% with UACC-257 melanoma. For the same molecule, the growth in the assay on M14 melanoma is 111%.
Consider `Cc1ccc(NC(=O)c2sc3nc4c(cc3c2N)C(=O)CCC4)cc1C`, for which the growth in the assay with NCI-H23 lung was 32.7%; in the assay with NCI-H226 lung, 80.2%; in the assay on NCI-H322M lung, 42.5%; with HOP-62 NSCLC, 23.5%; with NCI-H460 lung it was 7.88% (active); in the assay on HOP-92 NSCLC, 90.8%. The growth in the assay on NCI-H522 lung was -9.22% (active); in the assay on A549/ATCC NSCLC, 19.5%; with 786-0 renal, 37.4%; in the assay with COLO 205 colon, -25.2% (active); in the assay on DU-145 prostate, 8.18% (active); in the assay on K-562 leukemia it was 11.7%. In addition, the growth in the assay on MALME-3M melanoma was 48.8%; with MDA-MB-231 breast, 35.3%; in the assay on SF-268 CNS it was 42.7%; in the assay on SF-295 CNS it was 8.72% (active); in the assay on SF-539 CNS it was -10.4% (active); in the assay on UACC-257 melanoma, 54.2%. For the same molecule, in the assay with M14 melanoma, the growth was 8.39% (active).
In the case of `CCN(CC)CC(C)(C)C(=O)/C=C/c1ccccc1`, the growth is 62.1% in the assay on NCI-H23 lung; 63.5% in the assay with NCI-H226 lung; 67.7% in the assay on NCI-H322M lung; 90.6% in the assay with HOP-62 NSCLC; 32.3% in the assay on NCI-H460 lung; 34.7% in the assay with HOP-92 NSCLC. Besides, the growth is 60.6% with NCI-H522 lung; 80.3% with A549/ATCC NSCLC; 60% in the assay with 786-0 renal; 53.4% in the assay with COLO 205 colon; 8.96% (active) in the assay on DU-145 prostate; 6.77% (active) with K-562 leukemia. The growth in the assay with MALME-3M melanoma is 37.4%; in the assay on RXF 393 renal, 30.3%; in the assay with SF-268 CNS, 91.3%; in the assay with SF-295 CNS it was 87.6%; in the assay on SF-539 CNS, 28.8%; in the assay on UACC-257 melanoma it was 65.9%. Moreover, in the assay on M14 melanoma, the growth was 31.9%.
For `CCCN(CCC)CN(CCC)CCC`, the growth in the assay with NCI-H23 lung was 96.5%; with NCI-H226 lung, 95.3%; in the assay on NCI-H322M lung, 97.6%; in the assay on HOP-62 NSCLC it was 113%; with NCI-H460 lung, 107%; with HOP-92 NSCLC, 91.8%. The growth with NCI-H522 lung is 101%; with A549/ATCC NSCLC, 91.1%; in the assay on 786-0 renal, 94.8%; in the assay on COLO 205 colon, 116%; in the assay with DU-145 prostate it was 106%; in the assay on K-562 leukemia, 95.6%. Further, the growth in the assay with MALME-3M melanoma is 97.6%; in the assay on RXF 393 renal, 98.2%; with SF-268 CNS, 102%; in the assay on SF-295 CNS, 107%; in the assay on SF-539 CNS, 102%; in the assay with UACC-257 melanoma it was 100%. Moreover, the growth in the assay with M14 melanoma was 102%.
Regarding `O=[N+]([O-])c1cccc(C2CC(c3ccccc3)=Nc3ccccc3S2)c1` (centres undefined), the growth with NCI-H23 lung is 87.9%; with NCI-H226 lung it was 96.6%; with NCI-H322M lung it was 99.6%; in the assay with HOP-62 NSCLC, 98.5%; with NCI-H460 lung, 106%; in the assay with HOP-92 NSCLC, 91.1%. Moreover, the growth with NCI-H522 lung was 76.7%; in the assay with A549/ATCC NSCLC, 88.6%; in the assay on 786-0 renal, 97.1%; in the assay with COLO 205 colon, 98.9%; in the assay on DU-145 prostate, 89.6%; in the assay with K-562 leukemia it was 12.2%. The growth was 89.3% with MALME-3M melanoma; 97.3% in the assay with MDA-MB-231 breast; 91.4% in the assay with SF-268 CNS; 108% in the assay with SF-539 CNS; 99.6% in the assay with UACC-257 melanoma; 102% in the assay with M14 melanoma.
With `C#Cc1nc2ccccc2c(=O)[nH]1`, the growth in the assay on NCI-H23 lung was 29.9%; in the assay on NCI-H226 lung it was -58.8% (active); in the assay on NCI-H322M lung it was 29.5%; in the assay with HOP-62 NSCLC, -6.19% (active); with NCI-H460 lung it was 11.1%; with HOP-92 NSCLC it was -45.8% (active). In addition, the growth is -71.9% (active) with NCI-H522 lung; 4.37% (active) in the assay with A549/ATCC NSCLC; -64.7% (active) in the assay with 786-0 renal; -74.3% (active) in the assay with COLO 205 colon; -41.8% (active) with DU-145 prostate; -24.6% (active) with K-562 leukemia. The growth in the assay on MALME-3M melanoma was -64.2% (active); in the assay on MDA-MB-231 breast it was -57.5% (active); in the assay with SF-268 CNS, -70.4% (active); with SF-295 CNS it was 41.3%; with SF-539 CNS, -70.1% (active); with UACC-257 melanoma it was -21.6% (active). The growth with M14 melanoma is -11.2% (active).
